{"source": "paper PMC12136788", "binders": {"B1": {"name": "chr11:4127340:4127341:+_ENSG00000167325_ENST00000300738|hu_mus|hu_hu_hu_mus_False|28_38 (ssRNA)", "RNA": "GGGAGUUCUACAGUCCGACGAUCGGCAUAGUCAGGGUGCUUCGUGGUCAAGGUCGCGGCUGUCUCAGCAGCCAGGGUGUCCAGUUCCACUGUGGUGACCCCACUGUACAAGCCUUGGAUUACUUUCAUGGUGAUCUGAGCAGGCAACAGAGGAUUGAGCAUCA"}, "B2": {"name": "chr17:62500844:62500845:-_ENSG00000108654_ENST00000583239|hu_hu|FALSE|FALSE (ssRNA)", "RNA": "GGGAGUUCUACAGUCCGACGAUCCUUGAUAAAAAUUCUUCUCAAAUUUAGGCAGCUCAUCAAGAUUCCACUUCUUUUUAACUAAUUUCUCCCCAGGGUUUCCAAACUUCUUUCCAGAUAAGGGCCCUGCCCUACUUCCUCCAACAACAGAGGAUUGAGCAUCA"}, "B3": {"name": "chr15:96529919:96529920:-_ENSMUSG00000022462_ENSMUST00000023099|mus_hu|FALSE|FALSE (ssRNA)", "RNA": "GGGAGUUCUACAGUCCGACGAUCUCUCUAUUCUCACGCAGACGUCUUCAGUGGGUUUCUCUCAGUCAAAUACAAAUCAUAAAAAACAAACAAAAAAUUUCCCCAAAUCCAACAACAGGCAGGAAAAAUAAUUUUAAUAAAAAACAACAGAGGAUUGAGCAUCA"}, "B4": {"name": "chr2:202488911:202488912:-_ENSG00000155755_ENST00000286196|hu_mus|hu_hu_hu_mus_False|18_68 (ssRNA)", "RNA": "GGGAGUUCUACAGUCCGACGAUCAUUGAAACAUUUUUCAUAAUCUCCAGUAGCAUUUCAGCAUUAUUAAUCAAAAACUCAAUUGUAAAUACAUGUAUCUUAUAAAAAUACACUUAAAUUUAAAAACGGGGAGCGCAGGCGCCACAACAGAGGAUUGAGCAUCA"}, "B5": {"name": "chr2:202488911:202488912:-_ENSG00000155755_ENST00000286196|hu_mus|hu_hu_hu_mus_False|18_78 (ssRNA)", "RNA": "GGGAGUUCUACAGUCCGACGAUCAUUGAAACAUUUUUCAUAAUCUCCAGUAGCAUUCAGUAUUAUAGUAACAAAAGCUCAAUUGUAAAUACAUGUAUCUUAUAAAAAUACACUUAAAUUUAAAAACGGGGAGCGCAGGCGCCACAACAGAGGAUUGAGCAUCA"}, "B6": {"name": "chr2:202488911:202488912:-_ENSG00000155755_ENST00000286196|hu_mus|hu_hu_hu_mus_False|58_68 (ssRNA)", "RNA": "GGGAGUUCUACAGUCCGACGAUCAUUGAAACAUUUUUCAUAAUCUCCAGUAGCAUUUCAGCAUUAUUAAUCAAAAAAUCUAUUACAAAUACAUGUAUCUUAUAAAAAUACACUUAAAAACACGAGUGGGGAGCGCAGGCGCCACAACAGAGGAUUGAGCAUCA"}, "B7": {"name": "chr4:24541891:24541892:-_ENSG00000109606_ENST00000336812|perfect_dup|FALSE|FALSE (ssRNA)", "RNA": "GGGAGUUCUACAGUCCGACGAUCGGAUCCCAAUUCAGUCAGAUCUCCAUCAUCAUUUAAAGCAGCCAAAUAAUUCAAAAGUUCUAGGGCUCUCAUCAGAGUUUCAGGAGCUGGUGGGUCCAUAAAAUCAAAGUGUACCAAGUCCAACAGAGGAUUGAGCAUCA"}, "B8": {"name": "chr2:216981417:216981418:+_ENSG00000079246_ENST00000392132|hu_hu|hu_hu_hu_mus_True|48_48 (ssRNA)", "RNA": "GGGAGUUCUACAGUCCGACGAUCCUGAUACUGGUCCUUGCCAGCAAGGGCAUUAUCAGUGCCAUCUGUGCCAUAGAGGACUAACGCAAUCUCAUCCUUGCUCUCCGAAAAUACCUGUCGUUGGACAAACAUAGUCAUCACUUUCAACAGAGGAUUGAGCAUCA"}, "B9": {"name": "132431906_132432936_2116_CDS_ENSG00000170606_ENST00000304858|human|control|control (ssRNA)", "RNA": "GGGAGUUCUACAGUCCGACGAUCUCUCAUUUCAUACACAUAUUCCUCCACUGCGUUCUUAGCAUCAUUCCGCUCCUUCUCCAGUUUAUCCUGCAUGAUCAUCUUACCCUCAUUUUCAAUGUACAAGUUGAGCAUCUCUCUGUCCAACAGAGGAUUGAGCAUCA"}, "B10": {"name": "96523144_96524318_649_CDS_ENSMUSG00000031751_ENSMUST00000053766|mouse|control|control (ssRNA)", "RNA": "GGGAGUUCUACAGUCCGACGAUCGGAAAGGUAUUCAAAUCUGUCUUUGCAGAGCUGAACCAUCAGAUGCAGGAAGACAAGUCCAGCAAACCAGAGGCACCACAUCACCACUUCCUCCACAGUCUGGACAUUCAGCACUCCAAACAACAGAGGAUUGAGCAUCA"}, "B11": {"name": "chr18:33606911:33606912:-_ENSG00000141425_ENST00000399022|hu_mus|FALSE|FALSE (ssRNA)", "RNA": "GGGAGUUCUACAGUCCGACGAUCUUCCAAUUUAUGUUCUUUCUCUGCAAGGGCUUCCUUUUGACAACGAAGAAAAUCUGCUAACAUUCGGGUGAGUUGCUUUCUAUCAUCUAUUUCUGCCGCCAGUCUGCCAUUAUAAUCUGCCAACAGAGGAUUGAGCAUCA"}, "B12": {"name": "chr12:48362563:48362564:+_ENSG00000134291_ENST00000256686|hu_hu|hu_hu_hu_mus_False|58_88 (ssRNA)", "RNA": "GGGAGUUCUACAGUCCGACGAUCUCCGUCAAGCCCUUCGAUAGACCCAUAGACUCUAAACUGUAAUCACUUUGUAUUUCUAAAAAAAAGAAACGCCAAAAACUUUCCAAAAAGCGGGGGUGGGGUGAGGCGGGAGGGGGAGGUCAACAGAGGAUUGAGCAUCA"}, "B13": {"name": "419052_420092_3597_CDS_ENSG00000073614_ENST00000399788|human|control|control (ssRNA)", "RNA": "GGGAGUUCUACAGUCCGACGAUCUUCUAUUAGUUCUUUUACUUUUUUCCUCCUAUUUUUGCCACUCCCAUAUACACCAAUGUCGGUCCGGGGGCUCAGCACCUGUAACAAUGUAUGGCUAGAAUUCUUCUUAAGAAACGUCCGCAACAGAGGAUUGAGCAUCA"}, "B14": {"name": "chr7:888068:888069:+_ENSG00000164828_ENST00000456758|hu_hu|motif|central (ssRNA)", "RNA": "GGGAGUUCUACAGUCCGACGAUCUUGAACUAAAAAUGAUGAAAAAGAUGAUGCAGUGUAUCUGGCCAGCCACAAAAUCCGGUUCACGUAGAAAGACGCACCGCAUUUUUGAUUCCUGUCCCUAGAAUAAACUCUCGACACGGGCAACAGAGGAUUGAGCAUCA"}, "B15": {"name": "chr19:40639365:40639366:-_ENSMUSG00000025007_ENSMUST00000025979|mus_mus|motif|central (ssRNA)", "RNA": "GGGAGUUCUACAGUCCGACGAUCGGCUGCCACCUGGGGUAGACAGUCAGGGCGAGACUCAAAGAUCACCAGUAAAACACCGGUUGGGACAGUCACUUGUUCUAACUCCAGGUUUUUGGCAAUCCGAGUCCGGCGCAGGACGCGCAACAGAGGAUUGAGCAUCA"}, "B16": {"name": "chr2:168997265:168997266:-_ENSG00000198648_ENST00000355999|hu_mus|motif|central (ssRNA)", "RNA": "GGGAGUUCUACAGUCCGACGAUCUUUAUUCCGUGUAACAUCACCCCCUGUGGCUAAGAAUGCGCUUACUCCAAAAUCUGCGGUUUGUACUGAGCCAUCCUCACCCAGAAGAAUAUUUCCAGCUUUCAAAUCCCUAUGGAUCUGCAACAGAGGAUUGAGCAUCA"}, "B17": {"name": "chr2:202488911:202488912:-_ENSG00000155755_ENST00000286196|hu_mus|hu_hu_hu_mus_False|8_8 (ssRNA)", "RNA": "GGGAGUUCUACAGUCCGACGAUCAUUGAAACAUUUUUCAUAAUCUCCAGUAGCAUUUCAGCAUUAUGUAACAAAAGCUCAAUUGUAAAUACAUGUAUCUUAUAAAAAUACACUUAAAAACACGAGUAAAAAUGGGAGGCGCCACAACAGAGGAUUGAGCAUCA"}, "B18": {"name": "chr2:202488911:202488912:-_ENSG00000155755_ENST00000286196|hu_mus|hu_hu_hu_mus_False|8_18 (ssRNA)", "RNA": "B17 RNA with A118U, A119U, C120U, C122A, G123A, G125A, U126C"}, "B19": {"name": "chr2:202488911:202488912:-_ENSG00000155755_ENST00000286196|hu_mus|hu_hu_hu_mus_False|18_48 (ssRNA)", "RNA": "B4 RNA with U67G, A68U, U70A, A76G, U93C, G94A, A96G"}, "B20": {"name": "chr19:47150976:47150977:-_ENSG00000197380_ENST00000391916|hu_hu|motif|central (ssRNA)", "RNA": "GGGAGUUCUACAGUCCGACGAUCACUGGGGAGUCACCAUCGUCAUAAUAAAUACAGUAAUUUUAAAAAAGAAAAAAAAUACGGGAUUGGAACAGCUGAGGGUCAUCAGGCUUCCCCCAUUCCCUCUCACAGGGAGUGGGGGUCCAACAGAGGAUUGAGCAUCA"}, "B21": {"name": "chr1:229631779:229631780:-_ENSG00000069248_ENST00000261396|hu_hu|motif|central (ssRNA)", "RNA": "GGGAGUUCUACAGUCCGACGAUCUAAUUCCCAUUUACUGAUGUUUGAACUCGUCAGGCUAUAAAAGCUUGAUCUCUCUCGGUCCCAGAGAACACUUGAAAGUGUGAGAUCACUACUAGGAGAUAAAAUUCCAAAAAGAGAAGACAACAGAGGAUUGAGCAUCA"}, "B22": {"name": "chr2:202488911:202488912:-_ENSG00000155755_ENST00000286196|hu_mus|hu_hu_hu_mus_False|1_18 (ssRNA)", "RNA": "GGGAGUUCUACAGUCCGACGAUCAUUGAAACAUUUUUCAUAAUCUCCAGUAGCAUUUCAGCAUUAUGUAACAAAAGCUCAAUUGUAAAUACAUGUAUCUUAUAAAAAUACACUUAAAUUUAAAAACGGGGAGCGCACAAAUACCAACAGAGGAUUGAGCAUCA"}, "B23": {"name": "chr2:27806210:27806211:+_ENSMUSG00000026837_ENSMUST00000028280|mus_mus|FALSE|FALSE (ssRNA)", "RNA": "GGGAGUUCUACAGUCCGACGAUCUGUGGUUUCUCUGGCAGCUUCCACUGGCUUCUGAGUAGGGGCAGGCUCCUUUCCCGGGUCUUCAGGGUCUUCAUAAUAUGGAUACUCAUAGUAAUAGGUCUCACCCUCUCCUUCUGGGUACAACAGAGGAUUGAGCAUCA"}}, "note": "Substitutions are numbered along the chain they refer to. Whole data set: some 24,000 sequences, median “enrichment r” near 0.99, cut for the highest 2% near 3.7. For the sample, the highest values were picked, then their nearest neighbours and some sequences at random."}
{"molecular_target": "T1, UNK ZnF1-3 (human, UniProt Q9C0B0 31-174)", "T1 sequence": "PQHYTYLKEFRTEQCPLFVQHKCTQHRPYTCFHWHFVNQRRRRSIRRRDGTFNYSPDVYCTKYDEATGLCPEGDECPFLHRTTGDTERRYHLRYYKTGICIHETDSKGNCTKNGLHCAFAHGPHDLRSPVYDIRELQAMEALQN", "assay": "nsRBNS (natural sequence RNA bind-n-seq); RBNS binding buffer (assumed for nsRBNS): 25 mM Tris pH 7.5, 150 mM KCl, 3 mM MgCl2, 0.01% Triton X-100, 500 ug/ml BSA, 20 U/ml SUPERase-In, 4 C; UNK is unkempt and MSI1 is Musashi-1; names of the RNAs are library labels; protein concentration not given here; high values mean tight binding", "units": {"binding signal": "enrichment R"}}
{"binder": "B1", "binding signal": 1.08}
{"binder": "B2", "binding signal": 1.55}
{"binder": "B3", "binding signal": 3.81}
{"binder": "B4", "binding signal": 7.64}
{"binder": "B5", "binding signal": 5.43}
{"binder": "B6", "binding signal": 14}
{"binder": "B7", "binding signal": 1.58}
{"binder": "B8", "binding signal": 0.666}
{"binder": "B9", "binding signal": 0.774}
{"binder": "B10", "binding signal": 2.02}
{"binder": "B11", "binding signal": 0.802}
{"binder": "B12", "binding signal": 1.85}
{"binder": "B13", "binding signal": 0.677}
{"binder": "B14", "binding signal": 1.34}
{"binder": "B15", "binding signal": 1.58}
{"binder": "B16", "binding signal": 0.927}
{"binder": "B17", "binding signal": 0.957}
{"binder": "B18", "binding signal": 6.76}
{"binder": "B19", "binding signal": 3.69}
{"binder": "B20", "binding signal": 6.05}
{"binder": "B21", "binding signal": 1.07}
{"binder": "B22", "binding signal": 3.65}
{"binder": "B23", "binding signal": 0.892}
